# Compounds without any hit were thinned out: in the full panel of roughly 83,000, 20% have a hit.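 In brief: 96-well plates, 48 h treatment, single concentration, percent growth endpoint.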 Unmarked numbers belong to inactive results. Calls of active or inactive are those of the source. Rule for the calls: active = growth percent below 10; inactive = the rest.
# Tested on: HL-60(TB) leukemia
# Assay: NCI-60 one-dose screen, 48 h (100 = growth as untreated, 0 = no growth, -100 = all killed)
# Settings: 10 µM unless noted
row,SMILES,growth
1,COc1cc(-c2nc3sccn3c2-c2ccnc(NCCCNS(=O)(=O)c3ccc(F)cc3)n2)ccc1F,64.9%
2,COc1ccc(C(=O)c2cc(C)c(OC)c(C)c2)c(OC)c1NC(C)=O,-26.3% (active)
3,CCN(CC)c1ccc2cc(C(Nc3ccc(C)cc3)c3nnnn3C(C)(C)C)c(=O)oc2c1 (configuration not stated),89%
4,CCCCCCCCCCCCCCCC(=O)O[C@@H]1[C@@H](O)[C@@H](O)C([C@H](NC(=O)[C@@H]2C[C@@H](CCC)CN2C)[C@H](C)Cl)O[C@@H]1SC (some centres not stated),98.6%
5,Cc1cccc(NC(=O)[C@@H]2c3ccccc3C(=O)N(c3ccc(Cl)cc3)[C@H]2c2ccc(Cl)cc2)n1,36.2%
6,CCOC(=O)NNC(=S)Nc1ccccc1,106%
7,COc1ccc(-c2c(NC(=O)Nc3ccc(Cl)c(C(F)(F)F)c3)cnn2-c2ccc(S(N)(=O)=O)cc2)cc1,-15% (active)
8,CCc1c(C(=O)NCc2c(O)ccc3cccc(O)c23)[nH]c(C)c1C(C)=O,41.5%
9,COc1ccc(-c2nc(/C=C3/C(=O)Nc4ccc(F)cc43)c3ccccn23)cc1,61.6%
10,Cc1ccc(-c2nc(/C=N/Nc3cc(C)nc4ccc(Br)cc34)c(C)o2)cc1,-37.4% (active)
11,NC1=CC(=O)c2ccccc2C1=O,81.6%
12,Cc1ccc(C(SCC(N)C(=O)O)(c2ccccc2)c2ccc(C)cc2)cc1 (configuration not stated),-36% (active)
13,CCOC(=O)C1=C(C)N2C(=NC3=C(CCC/C3=C\c3ccc(Cl)cc3)C2c2ccc(Cl)cc2)S1 (configuration not stated),-10.8% (active)
14,CCNc1ncnc2c1cnn2C1CCCO1 (configuration not stated),92.5%
15,CCCCCCCC/C=C\CCCCCCCCOc1cccc(CC(=O)NCC[N+](C)(C)C)c1,61.1%
16,Cc1cc2c(c(C)c1Cl)C(=O)/C(=C/c1ccc(O)c(O)c1)O2,108%
17,CSc1nc2c(c(=O)[nH]1)C(c1ccc(Cl)cc1)C1=C(N2)/C(=C/c2ccc(Cl)cc2)CNC1 (configuration not stated),55.4%
18,C[C@@H]1C(=O)N(C[C@H](Cc2ccccc2)NC(=O)OCc2ccccc2)[C@]1(Cc1ccccc1)C(=O)OCc1ccccc1,37.4%
19,COC(=O)c1cnc2c(c1)Oc1ccc(Cl)cc1-c1cc(C)nn1-2,95.9%
20,COc1cnc2c(c1)C(=O)c1c-2n(CCCCl)c(=O)c2ccncc12,15.8%
21,Clc1ccc2nc3nc4ccc[nH]c4cc3c2c1,88.2%
22,Oc1cccc2c1NCCC2,7.84% (active)
23,CC(C)[C@@H]1CC[C@]2(C(=O)NCCCCN=C(N)N)CC[C@]3(C)[C@H](CC[C@@H]4[C@@]5(C)CCC(=O)C(C)(C)[C@@H]5CC[C@]43C)[C@@H]12,13.5%
24,CCc1nn2c(-c3ccc(Cl)cc3C)c(-c3cc(OC)c(OC)c(OC)c3)nc2s1,73.6%
25,CCCCCCCCCCCCCCCCCCOc1ccccc1CC(=O)OCC[N+]1(C)CCCCC1,-5.08% (active)
26,Cc1csc(-c2nnc(Nc3ccc(Oc4ncccc4-c4ccnc(N)n4)cc3)c3ccccc23)c1,12.9%
27,NC(=O)C(=O)c1ccccc1NC=O,101%

# Source: PubChem BioAssay (NCI)
